# Laboratory results: the supplement of paper PMC10981050
# “And” between values parts separate entries of the source, which are not always exact repeats. Equal values may be shown once. Where a name gives a salt, the structure may show the parent alone.
# Key:
# Experiment in all cases: cell viability relative to vehicle control; higher = less cytotoxic
# Conditions in all cases: 10 µM
# K562 = tested on: K562
# How it was run: (§1)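 CRISPR-edited mutant clones and isogenic wild-type clones from four leukaemia lines were screened against Selleck bioactive, kinase and epigenetic probe libraries, with identity-inconsistent compounds excluded. Each compound was acoustically dispensed at a single 10 µM dose into 384-well plates holding 2000 cells in 50 µL medium per well. After 48 h the supernatant was removed and CellTiter-Glo luminescence was read. Viability was expressed as percent of the on-plate vehicle control and analysed in Genedata Screener.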
# MARIMO = tested on: MARIMO
# How it was run: as §1
# MOLM14 = tested on: MOLM14
# How it was run: as §1
# OCI-AML2 = tested on: OCI-AML2
# How it was run: as §1
SMILES,cell viability (K562; SRSF2 genotype: SRSF2 P95H/wt),cell viability (K562; SRSF2 genotype: SRSF2 wt/wt) [%],cell viability (MARIMO; SRSF2 genotype: SRSF2 P95H/wt) [%],cell viability (MARIMO; SRSF2 genotype: SRSF2 wt/wt) [%],cell viability (MOLM14; SRSF2 genotype: SRSF2 P95H/wt) [%],cell viability (MOLM14; SRSF2 genotype: SRSF2 wt/wt) [%],cell viability (OCI-AML2; SRSF2 genotype: P95H/wt) [%],cell viability (OCI-AML2; SRSF2 genotype: wt/wt) [%]
O=C(CBr)c1ccc(O)cc1 [PTP Inhibitor I],106% and 101%,107,103,104,97.2,108,104,103
CCN(CC)CCOC(=O)C(O)(c1ccccc1)c1ccccc1 [Benactyzine hydrochloride],87.1% and 93%,84.2,93,98.4,92.6,94.4,89.8,92.6
O=C1C=CC[C@@H]2[C@H]3CCCN4CCC[C@@H](CN12)[C@@H]34 [Sophocarpine],103% and 107%,102,108,111,106,106,98.4,108
CC(=O)Nc1ccc(Cc2ccc(NC(C)=O)cc2)cc1,104% and 107%,107,105,106,106,104,104,113
COC1=C[C@]23CCCN2CCc2cc4c(cc2[C@@H]3[C@@H]1O)OCO4 [Cephalotaxine],91.4% and 93.8%,93.5,91,93.2,96.1,96.5,90.8,91.4
N#CC(C#N)=NNc1ccc(OC(F)(F)F)cc1,16.2% and 15.8%,19.2,31.8,28,14.5,11.2,2.85,8.68
O=C(O)C(=O)c1cn(Cc2ccccc2)c2ccc(-c3ccc(OC(F)(F)F)cc3)cc12 [Tiplaxtinin (PAI-039)],84.4% and 88.9%,90.3,92.3,101,90.9,93.8,97.4,103
CNCC(O)c1ccc(O)cc1 (stereo not drawn) [Synephrine HCl],102% and 114%,108,110,99.8,104,111,108,101
Cc1ccccc1-n1c(CF)nc2ccc(N)cc2c1=O [Afloqualone],88.1% and 90.6%,86.5,84.5,95.7,93.2,96.2,110,94.4
O=c1ccc2c(O)c3ccoc3cc2o1 [Bergaptol],108% and 106%,116,105,95.6,113,107,106,97.5
C[C@@H]1CC[C@@]2(OC1)O[C@H]1C[C@H]3[C@@H]4CC=C5C[C@@H](O[C@@H]6O[C@H](CO)[C@@H](O[C@@H]7O[C@@H](C)[C@H](O)[C@@H](O)[C@H]7O)[C@H](O)[C@H]6O[C@@H]6O[C@@H](C)[C@H](O)[C@@H](O)[C@H]6O)CC[C@]5(C)[C@H]4CC[C@]3(C)[C@H]1[C@@H]2C [Dioscin (Collettiside III)],0.8% and 0.73%,0.55,1.89,0.64,0.47,0.55,0.51,0.51
